Hits are enriched below; roughly 6% of the tested compounds scored in any of these assays.
D1 ag: activates the human D1 dopamine receptor; P21728; HEK293 T-REx D1 cells, calcium flux, agonist mode; activation, % at 2 µM; actives 1% (n = 360,000); AID 504660; in the data active means activation above about 30%
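Agonism was scored from calcium flux recorded over 180 s (1 read/s) after pintool compound addition, following a 10-cycle baseline. Cells were inducible force-coupled HEK293 TREx D1, plated overnight at 30 C and loaded with no-wash calcium dye.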
D3 ag: D3 dopamine receptor (human) agonism; actives 0.58% (n = 410,000); D3R DiscoveRx beta-arrestin cells, luminescence, 90 min; max activation, %; in the data active means max activation above about 30%
Target sequence (P35462 whole entry, looked up): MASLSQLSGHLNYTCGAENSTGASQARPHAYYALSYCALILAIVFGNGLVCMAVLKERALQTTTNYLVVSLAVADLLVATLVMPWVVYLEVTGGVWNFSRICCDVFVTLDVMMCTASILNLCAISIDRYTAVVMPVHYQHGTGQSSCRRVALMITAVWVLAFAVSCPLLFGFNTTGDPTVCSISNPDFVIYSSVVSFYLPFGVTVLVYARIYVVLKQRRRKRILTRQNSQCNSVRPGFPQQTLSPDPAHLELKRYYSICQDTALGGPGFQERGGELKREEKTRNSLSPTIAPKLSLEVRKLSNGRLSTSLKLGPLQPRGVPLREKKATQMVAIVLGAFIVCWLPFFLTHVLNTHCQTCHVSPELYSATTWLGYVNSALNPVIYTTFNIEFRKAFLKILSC
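Agonist-mode cell screen: cells plated at 1500/well and incubated overnight at 37 °C, then exposed to library compounds for 90 min at 37 °C. Detection reagent was added for 30–60 min at room temperature, and luminescence was read.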
DRD3 antagonist: D3 dopamine receptor (human) antagonism; P35462; AID 652054; D3R cells, DiscoveRx beta-arrestin luminescence, antagonist mode; stronger effect = lower value; actives 2.5% (n = 360,000); max response, negative = inhibition, %; in the data active means max response below about -50%; inconclusive means no clear call, values can overlap the other calls
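Cells plated overnight at 1500 cells/well, then exposed to library compounds with dopamine controls for 90 minutes at 37 degrees C. DiscoveRx reagent added for 30–60 minutes at room temperature; luminescence read, quantitative HTS format.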
D1 potentiator: enhances dopamine response at the human D1 receptor; AID 504651; actives 0.036% (n = 360,000); P21728; potentiation, % at 10 µM; HEK293 TREx D1 cells, calcium flux, dopamine EC20 potentiation; in the data active means potentiation above about 30%
D1 antag: blocks dopamine activation of the human D1 receptor | P21728 | HEK293 TREx D1 cells, calcium flux, dopamine EC80; stronger effect = lower value | activity change, negative = inhibition, % at 10 µM | actives 3.2% (n = 360,000) | AID 504652; in the data active means activity change below about -30%
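Kinetic fluorescence of a calcium dye serves as the read-out. D1-expressing Hek293 Trex cells, induced overnight at 30 C, are exposed to compound for 180 s before an EC80 dopamine addition, then read 180 s further.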
Each line names hits and unclear results; the compound was inactive in the other large screens; ! = not confirmed by another sample.

CC(C)(C)CNC(=O)c1cccc2c1C(=O)c1ccc(N3CCCC3)cc1S2(=O)=O	none (no result: D1 ag, D1 potentiator, D1 antag)
CS(=O)(=O)c1ccc(C(=O)Nc2ccc(N3CCOCC3)cc2)c(Cl)c1	none
CC(C)(C)c1cc(/C=N/NC(=O)Cc2nc3ccccc3[nH]2)cc(C(C)(C)C)c1O	D1 antag -35.4
CN1CCN(C2=CC3=CC(=C(C#N)C#N)CCC3CC2)CC1 (stereo unspecified)	D1 ag 723, D1 potentiator 37
Cc1ccc2c(c1)cc(C(=O)NCc1ccc(F)cc1)n2C	none (no result: DRD3 antagonist)
Cc1ccc(Cl)cc1N1CCN(S(=O)(=O)c2ccc3c(c2)CC(=O)N3C)CC1	D3 ag 68.6!
CCOCc1c(C(=O)N2CCN(CC(=O)Nc3ccc(F)cc3)CC2)oc2ccccc12	D1 antag -33.6
O=[N+]([O-])c1cc(-c2nc(-c3ccccc3)no2)ccc1N1CCCC1	none (no result: DRD3 antagonist)
CC1(C)CC(=O)c2sc(NS(=O)(=O)c3ccccc3)nc2C1	DRD3 antagonist inconclusive, D1 antag -38
CC(=O)N1CCc2c(sc3c2c(=O)n(Cc2ccccc2)c(=O)n3Cc2ccccc2Cl)C1	none (no result: DRD3 antagonist)
CN(c1ccccc1)S(=O)(=O)c1nnc(NC(=O)C2CCCCC2)s1	D1 antag -37!
CCSc1nnc2c(n1)OC(c1sccc1C)N(C(C)=O)c1ccccc1-2 (stereo unspecified)	none (no result: DRD3 antagonist)
Cc1ccc(S(=O)(=O)Nc2ccc3c(c2)nc(CCN2CCN(c4ccccn4)CC2)n3C)cc1	DRD3 antagonist -61.2
O=C(c1ccco1)N(Cc1cccc([N+](=O)[O-])c1)c1ccc(Br)cc1	DRD3 antagonist inconclusive, D1 antag -36
COc1ccc(-c2oc(=O)c3cc(OC)c(OC)cc3c2C(F)(F)F)cc1	D3 ag 62 (no result: D1 antag)
O=C(NC1CCCc2ccccc21)c1ccc2c(c1)sc1nc(-c3ccccc3)cn12 (stereo unspecified)	none (no result: DRD3 antagonist)
Nc1nc(COc2ccc(F)cc2Cl)nc(N2CCCCC2)n1	D1 antag -30.7
CCc1ccc(-c2cc(C)no2)cc1S(=O)(=O)NCc1ccc(OC)c(OC)c1	none
COc1ccc(NC(=O)C2=C(C)Nc3ncnn3C2c2ccc[nH]2)cc1 (stereo unspecified)	none (no result: DRD3 antagonist)
NC(=O)c1ncn([C@@H]2O[C@H](CNCc3ccc(-c4cc(C(F)(F)F)ccc4Cl)o3)[C@@H](O)[C@H]2O)n1	DRD3 antagonist -52 (no result: D1 ag, D1 potentiator, D1 antag)
COc1ccc(-c2nc3ccccc3s2)cc1NC(=O)c1cccc(F)c1	D1 antag -30.1 (no result: DRD3 antagonist)
CCOC(=O)c1[nH]c2ccccc2c1NC(=O)c1cc(OCC)c(OCC)c(OCC)c1	none (no result: DRD3 antagonist)
CCCc1cc(C(=O)Nc2cc(Br)ccc2O)no1	D1 ag 40
CC(=O)c1ccc(NC(=O)CN2C(=O)COc3ccc(Cl)cc32)cc1	none
COc1ccc(CCN(C(=O)c2snc(C(N)=O)c2N)C(C(=O)NCC2CCCO2)c2ccc(F)cc2)cc1OC (stereo unspecified)	D3 ag 36
O=C(OCC(=O)N(Cc1ccccc1)Cc1ccccc1)c1ccccc1NCCO	none
O=C1C(Cl)=C(N2CCOCC2)C(=O)N1CCc1ccccc1	none
CCOC(=O)C1=C(C)Nc2ccccc2N=C1NC(=O)Cc1ccc(Br)cc1	none
COc1cc([N+](=O)[O-])cc(/C=N/NC(=O)C(C)Nc2cccc(C)c2)c1O (stereo unspecified)	DRD3 antagonist -55
O=C(NCCCN1CCCC1)c1ccc2c(c1)N(Cc1ccc(F)cc1)C(=O)c1ccccc1S2=O (stereo unspecified)	DRD3 antagonist inconclusive
CCOC(=O)N1CCN(Cc2nc3c(c(=O)n(C)c(=O)n3C)n2Cc2cc(C)ccc2C)CC1	D1 antag -32 (no result: D3 ag, DRD3 antagonist)
COc1c(C)cc(S(=O)(=O)NCc2ccco2)c(C)c1C	D3 ag 31
CC(C)c1ccc(O)c(NC(=O)c2cccnc2)c1	none
CC(=O)c1cccc(NC(=O)CSCc2ccc(Br)cc2)c1	D1 antag -33
CC(=O)NCc1nc2cccnc2n1Cc1ccccc1	D1 antag -32 (no result: DRD3 antagonist)
COc1cc(C(C)=O)ccc1OCC(O)CN1CCN(c2ccccc2)CC1 (stereo unspecified)	DRD3 antagonist inconclusive
Nc1ccc(C#Cc2ccc3oc4ccccc4c(=O)c3c2)cc1	D3 ag 59 (no result: D1 ag, D1 potentiator, D1 antag)
CCC(=O)N1CCc2cc(S(=O)(=O)N3CCN(c4ccccc4F)CC3)ccc21	none (no result: DRD3 antagonist)
Cc1cc(C)cc(Nc2cc(C)nc3nc(-c4ccco4)nn23)c1	D1 antag -39 (no result: DRD3 antagonist)
CC(=O)c1ccc(S(=O)(=O)Nc2ccc(-c3ccc(N4CCCCC4)nn3)cc2)cc1	none (no result: DRD3 antagonist)
Cc1cccc(NC(=O)C(C)C(=O)c2ccccc2)c1 (stereo unspecified)	none
COc1ccc(-c2[nH]c(-c3ccccc3)nc2SCC(=O)Nc2nccs2)cc1	none
Cc1onc(-c2ccccc2)c1C(=O)NNC(=S)NC(=O)/C=C/c1ccccc1	D1 ag 33.6
COc1cccc(N2CC34C=CC(O3)C(C(=O)O)C4C2=O)c1 (stereo unspecified)	D1 antag -42
CN1CCN(Cc2nc(Cc3ccccc3)no2)CC1c1ccccc1 (stereo unspecified)	none
CCOc1cc(CNCCO)cc(Br)c1OCc1ccccc1Cl	D1 ag 67.9
CN1CCc2c(sc(NC(=O)CSc3ccc(F)cc3)c2-c2nc3ccccc3s2)C1	D1 ag 399 (no result: DRD3 antagonist)
CCC1CCCCN1C(=O)COC(=O)c1cncc(Br)c1 (stereo unspecified)	none (no result: D1 ag, D1 potentiator, D1 antag)
c1ccc(CCNc2nc(-c3ccccn3)nc3ccccc23)cc1	DRD3 antagonist -70
COc1cc(OC)c(S(=O)(=O)NCc2ccco2)cc1S(=O)(=O)NCc1ccco1	none
COC(=O)c1ccc(NC(=O)CCN2CCN(c3ccccc3)CC2)cc1	none
COc1cccc(-c2cn3c(n2)sc2cc(C(=O)NC4CCCCCC4)ccc23)c1	none (no result: DRD3 antagonist)
Cc1ccc(N2CC3=C(C2=O)C(c2ccc(Br)cc2)NC(=O)N3C)cc1 (stereo unspecified)	none (no result: DRD3 antagonist)
N#CC(C#N)=C1C=C2C=C(N3CCOCC3)CCC2CC1 (stereo unspecified)	D1 ag 522
NC(=O)CSc1ncc2c(n1)-c1ccccc1N(Cc1ccc(F)cc1)S2(=O)=O	none (no result: DRD3 antagonist)
COc1cccc(CC2(CO)CCCN(Cc3cn(C)c4ccccc34)C2)c1 (stereo unspecified)	none
CN1CCN(C2=Nc3ccccc3Cc3ccccc32)CC1	none (no result: D1 ag, DRD3 antagonist, D1 potentiator, D1 antag)
CC(Oc1ccccc1F)C(=O)N1CCC(c2nc3ccccc3o2)CC1 (stereo unspecified)	none (no result: DRD3 antagonist)
CC(NC(=O)Nc1ccc(Cl)c(Cl)c1)C(c1ccccc1)N1CCOCC1 (stereo unspecified)	D1 ag 158

Bioassay records deposited in PubChem BioAssay by National Center for Advancing Translational Sciences (NCATS).
